Screens as filed in PubChem.
A selection: hits, their analogues and other compounds. The true share with any hit is near 1%.
MEX-5 binding = C. elegans MEX-5 TCR-2 RNA binding activity | activity score (negative = inhibition of binding), % at 10 µM | 300,000 tested, 0.38% active | MEX-5/FITC-TCR2 RNA binding, fluorescence polarization; stronger effect = lower value;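 active = inhibition past about -25% in most replicates, and total fluorescence under double the plate's negative control median, limit read from the data; inconclusive = replicates evenly split on the limit, or fluorescence at least double controls; inactive = too little inhibition in most replicates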;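 note: 0% = DMSO and -100% = 5 µM competing unlabeled TCR2 RNA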
Target sequence (Q9XUB2 whole entry, looked up): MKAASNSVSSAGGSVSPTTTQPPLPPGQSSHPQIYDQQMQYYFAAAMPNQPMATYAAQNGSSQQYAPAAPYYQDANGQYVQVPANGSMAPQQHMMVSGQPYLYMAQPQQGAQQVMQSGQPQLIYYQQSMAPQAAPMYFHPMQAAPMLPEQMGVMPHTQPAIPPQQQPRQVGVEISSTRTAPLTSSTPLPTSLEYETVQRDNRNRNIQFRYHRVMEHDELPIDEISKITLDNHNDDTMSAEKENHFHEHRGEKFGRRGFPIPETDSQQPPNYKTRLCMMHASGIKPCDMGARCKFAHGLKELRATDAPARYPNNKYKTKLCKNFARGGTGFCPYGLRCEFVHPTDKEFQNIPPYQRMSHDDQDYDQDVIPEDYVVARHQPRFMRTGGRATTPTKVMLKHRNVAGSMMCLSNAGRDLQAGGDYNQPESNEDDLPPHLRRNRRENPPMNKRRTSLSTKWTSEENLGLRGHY
ZTA DNA inh = ZTA (EBV) inhibition in EBNA-1 counter-screen; inhibition, % at 11 µM; P03206; 320,000 tested, 0.15% active; AID 2234; ZTA-DNA binding, fluorescence polarization; in the data active = inhibition above about 33%
EBV gp42 inh = blocks Epstein-Barr virus glycoprotein 42 binding; 220,000 tested, 0.42% active; AID 1085; Q1HVG2; Fluorescence polarization binding assay, mP read-out; inhibition, % (tested at 21.74 µM); in the data active = inhibition above about 50%
EBNA-1 inh = blocks EBNA-1 binding to DNA; 300,000 tested, 0.34% active; EBNA-1 DNA binding, fluorescence polarization; AID 1950; inhibition, % at 14.8 µM; in the data active = inhibition above about 28%
The depositor's hits bear a star; ? = inconclusive; . = not tested or not shown; ! = not active in a repeat.

SMILES	MEX-5 binding	ZTA DNA inh	EBV gp42 inh	EBNA-1 inh
Cc1ccc(N2C(=O)NC(=O)/C(=C\c3ccc([N+](=O)[O-])o3)C2=O)cc1	-67.8*	17.8	-13.2	8.9
Cn1cccc1/C=C1\C(=O)NC(=O)N(CCC2=CCCCC2)C1=O	-37.1*	.	-54.3	.
O=C1NC(=O)N(CCC2=CCCCC2)C(=O)/C1=C\c1cccs1	-3.0	-2.3	-4.6	13.0
Cc1ncc([N+](=O)[O-])n1CCOC(N)=O	2.3	3.7	-4.8	6.6
Cc1ccc(N2C(=O)/C(=C/c3ccc(CN(CCC#N)S(C)(=O)=O)o3)C(=O)NC2=S)cc1	-49.6*	14.7	-32.9	-2.0
O=[N+]([O-])c1cccc(O)c1	.	-11.3	.	.
CC(C)OP(=O)(OC(C)C)C(O)c1ccccc1F (stereo not drawn)	0.3	0.8	13.0	0.4
CC1=C[C@@H]2c3cccc4[nH]cc(c34)C[C@H]2N(C)C1	-57.8*	-2.0	.	2.8
Nc1c2c(nc3ccccc13)CCN(Cc1ccccc1)C2	-3.2	0.0	.	3.2
COc1cc(/C=C2/C(=O)NC(=O)N(c3ccccc3)C2=O)ccc1O	0.5	19.7	-14.9	-5.6
C=CCn1c(O)c(/C=C/C=Nc2ccccc2)c(=O)[nH]c1=O	-26.3*	-18.9	-218.4	-4.9
CCOC(=O)C1CCCN(c2ccc([N+](=O)[O-])c3nonc23)C1 (stereo not drawn)	?	.	127.1*	.
COC(=O)[C@@]1(C#N)[C@@H]2C=CC(C(C)=O)=CN2[C@@H](C(N)=O)[C@@H]1c1ccc(F)cc1	-56.7*	14.1	119.2*	11.1
NC(=O)Cn1cc(C=C2C(=O)NC(=O)NC2=O)c2ccccc21	-74.3*	.	.	.
C=CCSc1nc2c(c(-c3ccsc3)c1C#N)CN(C)CC2	-7.1	-7.7	23.8	-0.8
Cc1ccc(/C=C2\C(=O)NC(=S)N(c3ccc(F)cc3)C2=O)o1	-4.4	.	.	.
COC(=O)Cn1cc(C=C2C(=O)NC(=O)NC2=O)c2ccccc21	-27.1*	-11.2	.	-17.6
NC(=O)CS(=O)C(c1ccccc1)c1ccccc1 (stereo not drawn)	.	.	-12.7	.
CCOC(=O)c1cc(CC)sc1/N=C/c1c(O)[nH]c(=S)[nH]c1=O	-28.7*	4.1	-161.6	-7.8
COc1ccccc1OP(=O)(Nc1cccnc1)Oc1ccccc1OC	2.0	10.6	-4.1	6.2
Nc1cc2nc3ccccc3nc2cc1N	?	-12.1	179.0*	4.9
Oc1cc2c(cc1O)[C@H]1c3ccccc3CN[C@@H]1CC2	-57.1*	0.7	-4.2	-3.9
Cc1ccc(N2C(=O)NC(=O)/C(=C\c3ccc(N4CCOCC4)cc3)C2=O)cc1	-1.7	-3.9	-11.0	2.3
CC[n+]1c(/C=C/N(C)c2ccccc2)sc2ccc(Cl)cc21	4.5	7.0	-3.9	-4.4
C/C=C1\CN2[C@H]3C[C@@]45c6ccccc6N(C)[C@H]4[C@@H]2CC1C3[C@H]5O (stereo partly drawn)	0.4	7.5	.	7.6
SMILES	MEX-5 binding	ZTA DNA inh	EBV gp42 inh	EBNA-1 inh
COc1cccc(N2C(=O)NC(=O)/C(=C/c3ccc4c(c3)Cc3ccccc3-4)C2=O)c1	-42.8*	12.5	2.3	9.3
Cn1cccc1/C=C1\C(=O)NC(=O)N(Cc2ccccc2Cl)C1=O	.	.	57.8*	.
O=C1NC(=S)N(c2ccccc2)C(=O)/C1=C/c1ccco1	-93.1*	21.2	.	5.5
Cc1cc(/C=C2\C(=O)NC(=O)N(c3cccc(Br)c3)C2=O)c(C)n1C	-28.5*	-3.3	111.0*	-4.1
O=[N+]([O-])c1cc(S(=O)(=O)c2ccc(O)c([N+](=O)[O-])c2)ccc1O	-35.7*	-1.9	-3.5	-0.4
CC(=O)c1ccc2c(c1)C1C(Cl)C(Sc3ccccc3[N+](=O)[O-])CC1C(C(=O)O)N2 (stereo not drawn)	.	-9.3	26.4	-15.8
O=C1NC(=O)N(Cc2ccco2)C(=O)/C1=C/c1ccc(-c2cccc([N+](=O)[O-])c2)o1	-2.3	-13.4	90.6*	-6.7
O=c1[nH]c(=O)n(-c2ccc(Br)cc2)c(O)c1C=NCCN1CCCCC1	-40.1*	2.7	-12.1	6.3
CCn1cc(C=C2C(=O)N(C)C(=O)N(C)C2=O)c2ccccc21	-5.5	-4.4	.	-0.9
CN(C)[C@@H]1C(=O)C(C(N)=O)=C(O)[C@@]2(O)C(=O)C3=C(O)c4c(O)cccc4[C@@](C)(O)C3C[C@@H]12 (stereo partly drawn)	-9.3	-3.2	.	3.6
N#CC(C#N)=Cc1ccc(N2CCOCC2)cc1	-27.3*	11.6	-55.1	5.7
COC(=O)C1=C(c2ccc(S(C)(=O)=O)cc2)C[C@@H]2CC[C@H]1N2C(=O)NC(C)C	-1.0	-7.2	.	0.7
CN(C)c1ccc(/C=C/C=C/c2sc3ccccc3[n+]2C)cc1	-6.8	45.0*	-14.0	32.2*
CC(C)(C#CC(=O)O)OOC(c1ccccc1)(c1ccccc1)c1ccccc1	1.1	2.1	.	21.4
O=C(O)C(Cc1cnc[nH]1)NS(=O)(=O)c1ccc(Br)cc1 (stereo not drawn)	-2.4	6.5	.	-12.4
CCc1cccc(CC)c1NC(=S)N1CC2CC(C1)c1cccc(=O)n1C2 (stereo not drawn)	0.5	6.4	-0.5	9.3
Nc1ccncc1Cl	-1.0	10.3	-14.5	5.4
CN1C[C@H](CO)C=C2c3cccc4[nH]cc(c34)C[C@H]21	?	-4.8	57.5*	-12.3
CCCN1CCCC(C(=O)c2cc(C)c(OC)c(C)c2)C1 (stereo not drawn)	-0.2	-10.7	.	4.3
CN(C)[C@@H]1C(=O)C(C(N)=O)=C(O)[C@@]2(O)C(=O)C3=C(O)c4c(O)cccc4[C@@](C)(O)[C@H]3[C@H](O)[C@@H]12	-84.1*	8.2	4.2	30.0*!
CN(CC#CCN1CCCC1)C(=O)c1cccc(Cl)c1	0.5	-9.8	.	1.7
O=c1[nH]cc(COCC(F)(F)C(F)(F)C(F)(F)F)c(=O)[nH]1	-0.1	10.8	0.3	-1.6
NC(Cc1cc(O)c(O)cc1O)C(=O)O (stereo not drawn)	.	49.0*	.	89.6*
O=C(O)c1cc[c]([Hg][Cl])cc1	.	5.0	.	1.4
O=C(c1ccc(F)cc1)N1CCC2(CC1)OCCO2	2.3	4.6	.	2.1
SMILES	MEX-5 binding	ZTA DNA inh	EBV gp42 inh	EBNA-1 inh
Cc1cccc(-n2c(O)c(C=NCCN3CCCCC3)c(=O)[nH]c2=O)c1	-0.1	-5.5	-17.5	4.0
COC(=O)C1=C(c2ccc(OC)c(OC)c2)C[C@@H]2CC[C@H]1N2C(=O)NCCc1ccccc1	.	3.6	.	.
Cc1cc(/C=C2/C(=O)NC(=O)N(c3ccc(Br)cc3)C2=O)c(C)n1C	-11.2	5.4	19.9	-3.7
O=C(O)c1cccc2c1NC(C(=O)O)C1CC(Sc3ccccc3[N+](=O)[O-])C(Cl)C21 (stereo not drawn)	.	109.5*	14.7	35.4*
O=C1NC(=S)N(Cc2ccco2)C(=O)/C1=C\c1cccs1	.	.	72.3*	.
CCn1cc(C=C2C(=O)NC(=O)NC2=O)c2ccccc21	-46.3*	-8.1	.	-4.8
CCOC(=O)[C@@]1(C#N)C(c2ccc(Cl)c(Cl)c2)[C@H](C(N)=O)N2C=C(C(C)=O)C=C[C@H]21 (stereo partly drawn)	-56.2*	7.9	101.6*	-0.9
CN1C(=O)/C(=C\N2CCc3ccccc32)C(=O)NC1=S	0.3	-17.1	90.2*	-5.3
